From PubChem BioAssay AID1159580 (chemical genetic matrix, 2015)
Hit rate of the full screen: of about 5,500 compounds, about 2,000 (36%) were called active. Not shown: some 18% with an inconclusive outcome. Rule as the data show it: active = normalized growth mostly below about 0.91 (no sharp cut-off); inconclusive = no clear call, values can overlap the other calls; inactive = mostly above about 0.92. The list shows a part of the results.

Assay: chemical genetic growth profiling, strain panel (AID 1159580);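 also: tested at 20 µM; growth read once vehicle control cultures reached saturation at 30 °C; 1 = growth at the plate median or of vehicle wells; lower values mean less growth of the strain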
Conditions: growth OD
[1] = S. cerevisiae deletion strains, locus YAL013W, strain DEP1, hits give low values
[2] = S. cerevisiae deletion strains, locus YBR229C, strain ROT2, hits give low values
[3] = S. cerevisiae deletion strains, locus YDL101C, strain DUN1, hits give low values
[4] = S. cerevisiae deletion strains, locus YDR150W, strain NUM1, hits give low values
[5] = S. cerevisiae deletion strains, locus YEL061C, strain CIN8, hits give low values
[6] = S. cerevisiae deletion strains, locus YGR078C, strain PAC10, hits give low values
[7] = S. cerevisiae deletion strains, locus YHR030C, strain SLT2, hits give low values
[8] = S. cerevisiae deletion strains, locus YJR043C, strain POL32, hits give low values
[9] = S. cerevisiae deletion strains, locus YJR075W, strain HOC1, hits give low values
[10] = S. cerevisiae deletion strains, locus YLR039C, strain RIC1, hits give low values
[11] = S. cerevisiae deletion strains, locus YLR262C, strain YPT6, hits give low values
[12] = S. cerevisiae deletion strains, locus YMR263W, strain SAP30, hits give low values
[13] = S. cerevisiae deletion strains, locus YMR307W, strain GAS1, hits give low values
[14] = S. cerevisiae deletion strains, locus YNL128W, strain TEP1, hits give low values
[15] = S. cerevisiae deletion strains, locus YNL153C, strain GIM3, hits give low values
[16] = S. cerevisiae deletion strains, locus YNL322C, strain KRE1, hits give low values
[17] = S. cerevisiae deletion strains, locus YOL006C, strain TOP1, hits give low values
[18] = S. cerevisiae deletion strains, locus YPL055C, strain LGE1, hits give low values
[19] = S. cerevisiae deletion strains, locus YPL241C, strain CIN2, hits give low values
[20] = S. cerevisiae deletion strains, locus YAL040C, strain CLN3, hits give low values
[21] = S. cerevisiae deletion strains, locus YDR363W, strain ESC2, hits give low values
[22] = S. cerevisiae deletion strains, locus YER002W, strain NOP16, hits give low values
[23] = S. cerevisiae deletion strains, locus YNL175C, strain NOP13, hits give low values
[24] = S. cerevisiae deletion strains, locus YNL197C, strain WHI3, hits give low values
[25] = S. cerevisiae deletion strains, locus YNL224C, strain SQS1, hits give low values
[26] = S. cerevisiae deletion strains, locus YOR083W, strain WHI5 (second series), hits give low values
[27] = S. cerevisiae deletion strains, locus YCL061C, strain MRC1 (second series), hits give low values

Measured: normalized growth

Cc1cccc(Nc2ccncc2S(=O)(=O)NC(=O)NC(C)C)c1
inactive: [1] 1.01 | S. cerevisiae deletion strains, locus YBR021W, strain FUR4, hits give low values 1.02 | [2] 1.01 | S. cerevisiae deletion strains, locus YCL029C, strain bik1, hits give low values 1.02 | S. cerevisiae deletion strains, locus YDL035C, strain GPR1, hits give low values 1.02 | S. cerevisiae deletion strains, locus YDL074C, strain BRE1, hits give low values 1.01 | [3] 1.02 | S. cerevisiae deletion strains, locus YDL134C, strain PPH21, hits give low values 1 | S. cerevisiae deletion strains, locus YDL185W, strain tfp1, hits give low values 1.02 | S. cerevisiae deletion strains, locus YDL192W, strain arf1, hits give low values 1.03 | S. cerevisiae deletion strains, locus YDR101C, strain arx1, hits give low values 1.02 | [4] 1.02 | S. cerevisiae deletion strains, locus YDR162C, strain NBP2, hits give low values 1.01 | S. cerevisiae deletion strains, locus YDR318W, strain mcm21, hits give low values 1.03 | S. cerevisiae deletion strains, locus YDR388W, hits give low values 1.02 | S. cerevisiae deletion strains, locus YDR502C, strain sam2, hits give low values 1.02 | [5] 1.01 | S. cerevisiae deletion strains, locus YER110C, hits give low values 1.03 | S. cerevisiae deletion strains, locus YER155C, strain BEM2, hits give low values 0.999 | S. cerevisiae deletion strains, locus YER167W, strain BCK2, hits give low values 1.01 | S. cerevisiae deletion strains, locus YGL078C, strain dbp3, hits give low values 1.02 | S. cerevisiae deletion strains, locus YGL086W, strain mad1, hits give low values 1.02 | S. cerevisiae deletion strains, locus YGL248W, strain PDE1, hits give low values 1.01 | [6] 1.05 | S. cerevisiae deletion strains, locus YGR135W, strain pre9, hits give low values 1.01 | S. cerevisiae deletion strains, locus YGR229C, strain SMI1, hits give low values 1.04 | S. cerevisiae deletion strains, locus YGR252W, strain gcn5, hits give low values 1.08 | [7] 1.01 | S. cerevisiae deletion strains, locus YHR079C, strain IRE1 (second series), hits give low values 1.01 | S. cerevisiae deletion strains, locus YHR094C, strain hxt1, hits give low values 1.02 | S. cerevisiae deletion strains, locus YHR129C, strain ARP1, hits give low values 1 | S. cerevisiae deletion strains, locus YHR200W, strain rpn10, hits give low values 1.03 | S. cerevisiae deletion strains, locus YIL066C, strain RNR3, hits give low values 1.04 | S. cerevisiae deletion strains, locus YIL125W, strain kgd1, hits give low values 1.01 | S. cerevisiae deletion strains, locus YIR030C, strain dcg1, hits give low values 1.02 | S. cerevisiae deletion strains, locus YJL095W, strain BCK1, hits give low values 1.02 | S. cerevisiae deletion strains, locus YJL134W, strain LCB3, hits give low values 1.01 | S. cerevisiae deletion strains, locus YJL168C, strain set2, hits give low values 1.02 | S. cerevisiae deletion strains, locus YJL187C, strain SWE1 (second series), hits give low values 1.02 | [8] 1.04 | [9] 1.01 | S. cerevisiae deletion strains, locus YKL009W, strain mrt4, hits give low values 1.01 | S. cerevisiae deletion strains, locus YKL068W, hits give low values 1.01 | S. cerevisiae deletion strains, locus YKL085W, strain MDH1 (second series), hits give low values 0.986 | S. cerevisiae deletion strains, locus YKL085W, strain MDH1, hits give low values 0.986 | S. cerevisiae deletion strains, locus YKL190W, strain CNB1, hits give low values 1.03 | S. cerevisiae deletion strains, locus YKR001C, strain vps1, hits give low values 1.03 | [10] 1.04 | S. cerevisiae deletion strains, locus YLR058C, strain SHM2, hits give low values 1.01 | S. cerevisiae deletion strains, locus YLR102C, strain apc9, hits give low values 1.02 | [11] 1.03 | S. cerevisiae deletion strains, locus YLR268W, strain sec22, hits give low values 1.02 | S. cerevisiae deletion strains, locus YLR330W, strain CHS5, hits give low values 1.01 | S. cerevisiae deletion strains, locus YLR342W, strain FKS1 (second series), hits give low values 1.06 | S. cerevisiae deletion strains, locus YLR371W, strain rom2, hits give low values 1.03 | S. cerevisiae deletion strains, locus YLR418C, strain cdc73, hits give low values 1.01 | S. cerevisiae deletion strains, locus YML016C, strain PPZ1, hits give low values 1.01 | S. cerevisiae deletion strains, locus YML032C, strain rad52, hits give low values 1.03 | S. cerevisiae deletion strains, locus YML124C, strain tub3, hits give low values 1.02 | S. cerevisiae deletion strains, locus YMR078C, strain ctf18, hits give low values 1.03 | S. cerevisiae deletion strains, locus YMR223W, strain ubp8, hits give low values 1.03 | [12] 1.02 | [13] 1.05 | S. cerevisiae deletion strains, locus YNL067W, strain RPL9B, hits give low values 1.01 | [14] 1.02 | [15] 1 | S. cerevisiae deletion strains, locus YNL233W, strain BNI4, hits give low values 1 | S. cerevisiae deletion strains, locus YNL250W, strain rad50, hits give low values 1.02 | S. cerevisiae deletion strains, locus YNL271C, strain bni1, hits give low values 1.02 | S. cerevisiae deletion strains, locus YNL298W, strain CLA4, hits give low values 1.02 | S. cerevisiae deletion strains, locus YNL307C, strain MCK1, hits give low values 1.03 | [16] 1.02 | S. cerevisiae deletion strains, locus YNR052C, strain pop2, hits give low values 1.03 | [17] 1 | S. cerevisiae deletion strains, locus YOL012C, strain htz1 0.913 | S. cerevisiae deletion strains, locus YOL147C, strain pex11, hits give low values 1.02 | S. cerevisiae deletion strains, locus YOR061W, strain CKA2, hits give low values 1.01 | S. cerevisiae deletion strains, locus YOR069W, strain VPS5, hits give low values 1 | S. cerevisiae deletion strains, locus YOR136W, strain idh2, hits give low values 1.03 | S. cerevisiae deletion strains, locus YOR144C, strain elg1, hits give low values 1.03 | S. cerevisiae deletion strains, locus YOR184W, strain ser1, hits give low values 1.03 | S. cerevisiae deletion strains, locus YOR316C, strain cot1, hits give low values 1.02 | [18] 1.04 | [19] 1.03 | S. cerevisiae deletion strains, locus YPR119W, strain clb2, hits give low values 1.02 | S. cerevisiae deletion strains, locus YPR141C, strain kar3, hits give low values 1.02 | S. cerevisiae deletion strains, locus YPR163C, strain tif3, hits give low values 1.03 | S. cerevisiae deletion strains, locus YPR167C, strain met16, hits give low values 1.01 | S. cerevisiae deletion strains, strain wtn01, hits give low values 1 | S. cerevisiae strains, strain wild type, hits give low values 1.04

CC(=O)OCC1=C(C(=O)O)N2C(=O)C(NC(=O)Cc3cccs3)C2SC1 (centres undefined)
inactive: [1] 1.01 | [20] 0.993 | [21] 1 | [22] 1.03 | [9] 0.995 | [15] 1.03 | [23] 1.01 | [24] 1.05 | [25] 1.03 | [26] 1.05

CN1CCN(c2nc3cc(C(F)(F)F)ccc3n3cccc23)CC1
inactive: [20] 1 | [27] 0.985 | [21] 0.908 | [22] 1.01 | [6] 1.01 | [9] 0.971 | [12] 1 | [14] 1.05 | [15] 0.88 | [24] 1.06 | [25] 1.03 | [16] 0.972 | [26] 0.919
active: [13] 0.867

OC1(c2ccc(Cl)cc2)CSc2nc3cc(C(F)(F)F)ccc3n21 (centres undefined)
inactive: [1] 1.03 | [2] 1 | [3] 0.995 | [4] 1.01 | [5] 1.02 | [6] 1 | [7] 1.02 | S. cerevisiae deletion strains, locus YHR087W, strain rtc3, hits give low values 1.03 | [8] 1.01 | [9] 1 | [10] 1.09 | S. cerevisiae deletion strains, locus YLR058C, strain SHM2 (second series), hits give low values 1.02 | S. cerevisiae deletion strains, locus YLR085C, strain ARP6, hits give low values 1.11 | [11] 1.12 | S. cerevisiae deletion strains, locus YML094W, strain GIM5, hits give low values 1.07 | S. cerevisiae deletion strains, locus YMR219W, strain ESC1, hits give low values 1.01 | [12] 1.02 | [15] 0.991 | S. cerevisiae deletion strains, locus YNL298W, strain CLA4 (second series), hits give low values 1.1 | [16] 1.02 | S. cerevisiae deletion strains, locus YNR030W, strain Alg12, hits give low values 1.09 | [17] 1.08 | [18] 0.998 | [19] 1.04 | S. cerevisiae deletion strains, locus YPR135W, strain CTF4, hits give low values 1.02

CN1CCN(c2ccc3ccccc3n2)CC1
inactive: [20] 1.04 | [27] 0.996 | [4] 1 | [21] 0.982 | [22] 1 | [6] 1.01 | [9] 0.982 | [13] 1 | [23] 1.02 | [24] 1 | [25] 1.01 | [16] 0.982 | [26] 1.03 | [18] 0.925 | [19] 0.993
